Screening results from PubChem.
Compounds with a hit are over-represented: about 2.8% of the library has one in this group of screens.
TWEAK-Fn14 inh: inhibitors of TWEAK-Fn14 interaction signaling. 360,000 compounds, 2% hits. TWEAK-stimulated Fn14 reporter cells, luciferase luminescence, 8 h. inhibition, % at 10 µM; in the data active = inhibition above about 50%
EWS-Fli block: inhibitors of EWS/Fli oncoprotein transcriptional activity | inhibition, % at 12.6 µM | 350,000 compounds, 0.67% hits | A673 NR0B1-luciferase reporter, viability-normalised;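 active = mean inhibition of at least 50% after viability correction, with every replicate also passing that limit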;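 also: firefly luciferase signal divided by Alamar Blue viability fluorescence both relative to DMSO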
PAX8 inh HTS: PAX8 transcriptional activity inhibition. RMG-I TPO-luciferase reporter, SteadyGlo, 24 h. inhibition, % at 12.6 µM. 360,000 compounds, 1.2% hits. AID 652154;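 active = mean replicate inhibition at least 60% with every replicate also reaching 60%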;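 also: luciferase light reporting Pax8 driven TPO promoter activity; plate controls were median of neutral control wells for no effect and mitoxantrone controls for full effect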
LGR2 antag: Drosophila LGR2 receptor signaling inhibition. AID 720647. inhibition, % at 9.99 µM. 380,000 compounds, 0.35% hits. HEK293 LGR2, CRE-luciferase, bursicon-stimulated, 4 h;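 active = drop in luminescence signal, shown as inhibition above about 50% in the replicate tests, limit read from the data, passing the limit was not always enough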;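 also: agonist challenge used bursicon conditioned medium at about half maximal strength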
TROY signal inh: TROY signaling inhibition | AID 1347056 | 360,000 compounds, 0.98% hits | Q293 LMP1-TROYcd NF-kB luciferase reporter, 4 h | inhibition, % at 10 µM;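 active = compounds whose plate-normalised and pattern-corrected inhibition of the luciferase reporter signal at the single screening dose is 50% or more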
* hit, by the source's call; u = inconclusive; x = no result shown; ! = a repeat was not active.

SMILES	TWEAK-Fn14 inh	EWS-Fli block	PAX8 inh HTS	LGR2 antag	TROY signal inh
N#CC1=C(N)NC(=S)C(C(N)=O)C1c1ccc(Cl)cc1Cl (configuration not stated)	32.6	-8.3	16.6	69.2*	-2.4
CC(=O)N(C)C[C@@H]1Oc2cc(-c3cncnc3)ccc2S(=O)(=O)N([C@H](C)CO)C[C@H]1C	x	-15.3	x	-1.6	x
C[C@H](O)C#Cc1cnc2c(c1)C(=O)N([C@H](C)CO)C[C@@H](C)[C@@H](CN(C)C(=O)Nc1ccc(F)cc1)O2	x	0.7	x	-0.8	x
COc1cc2c(c(OC)c1OC)-c1ccc(OC)c(=O)cc1C(N)CC2 (configuration not stated)	63.6*	56.0*	75.7*	2.1	19.4
CNC[C@@H]1Oc2cc(C#Cc3cccnc3)ccc2S(=O)(=O)N([C@@H](C)CO)C[C@@H]1C	x	-10.1	x	-23.8	x
C[C@H]1CN([C@@H](C)CO)S(=O)(=O)c2ccc(/C=C/c3ccccc3)cc2O[C@@H]1CN(C)Cc1cccnc1	x	19.7	85.9*	x	x
COc1ccc(CCNC(=O)c2cc3c(=O)n4cccc(C)c4nc3n(Cc3ccco3)c2=N)cc1OC	86.5*	x	13.1	-13.2	10.3
Cc1ccc(S(=O)(=O)N(CC(=O)Nc2ccc(F)cc2)C(=O)N2CCN(C)CC2)cc1	5.7	1.5	-9.4	6.2	-4.6
CC(C)CC#Cc1ccc2c(c1)O[C@H](CN(C)Cc1cccc(F)c1)[C@@H](C)CN([C@@H](C)CO)S2(=O)=O	x	62.1*	x	10.3	x
COc1cc2c(c(OC)c1OC)-c1ccc(OC)c(=O)cc1[C@@H](NC(C)=O)CC2	0.9	62.5*	95.8*	-15.7	28.1
COc1cccc(N2CC(=O)N(NC(=O)c3sc4nc(C)cc(C)c4c3N)CC2=O)c1	6.7	-5.2	-0.8	7.0	14.8
COc1ccccc1C(=O)Nc1c(-c2ccccc2)nc2ccccn12	16.9	2.3	-13.3	-9.3	-5.7
CSc1nc(N)nc(SCC(=O)C23CC4CC(CC(C4)C2)C3)c1C#N	93.4*	x	x	-1.2	54.4*
Cc1nc2c(-c3ccccc3)c(C)nn2c(N)c1-c1ccccc1	-18.3	x	x	x	10.2
Cn1c(=O)c2ncn(CC(=O)O)c2n(C)c1=O	-8.7	3.7	17.6	-16.0	52.4*
Cc1cc(Br)c(OCc2ccc(C(=O)N/N=C/c3ccc[nH]3)cc2)c(Br)c1	34.0	58.1*	95.5*	32.3	20.9
O=C(Nc1ccc(S(=O)(=O)N2CCCC2)cc1)C1COc2ccccc2O1 (configuration not stated)	-17.0	-4.3	1.4	-4.4	-5.7
C[C@@H]1CN([C@H](C)CO)S(=O)(=O)c2ccc(C#CC3CC3)cc2O[C@@H]1CN(C)Cc1cncnc1	x	-7.2	x	21.1	x
CO[C@@H]1CN(C)C(=O)c2ccc(NS(C)(=O)=O)cc2OC[C@@H](C)N(C(=O)C2CCCC2)C[C@H]1C	x	-24.9	-62.5	-7.3	x
C[C@H](CO)N1C[C@H](C)[C@H](CN(C)C(=O)Nc2ccc(F)cc2)Oc2ccc(NC(=O)Cc3ccccc3)cc2C1=O	x	7.3	4.9	6.1	x
O=C(NC1CCCCC1)N1C[C@@H]2N[C@H](C1)C2c1ccc(-c2cccc(F)c2)cc1 (some centres not stated)	x	-7.9	62.6*!	-5.1	x
Cn1c(C(=O)Nc2ccc3c(c2)OCCO3)cc2c(=O)n(C)c3ccccc3c21	64.9*	-3.4	-53.9	2.4	21.7
O=S(=O)(c1cccs1)N1CCN(CC(O)COc2cc(Cl)ccc2Cl)CC1 (configuration not stated)	30.2	x	39.8	14.9	51.6*
Cc1cc[n+](CC(=O)c2cc3ccccc3oc2=O)cc1	40.2	-57.0	18.0	8.2	52.4*
COc1ccc2c3c([nH]c2c1)[C@H](CO)N(C(=O)C1CCCC1)CC31CCN(Cc2cccc(F)c2)CC1	x	35.6	x	7.6	x
SMILES	TWEAK-Fn14 inh	EWS-Fli block	PAX8 inh HTS	LGR2 antag	TROY signal inh
Cc1noc(C)c1S(=O)(=O)Nc1ccc2c(c1)C(=O)N([C@H](C)CO)C[C@@H](C)[C@H](CN(C)C(=O)Nc1ccc3c(c1)OCO3)O2	x	-0.4	x	-1.9	x
Cc1ccc(-n2cc(CNCC3CC(=O)N(C4CC4)C3)c(-c3cccc(C)c3)n2)cc1 (configuration not stated)	-4.7	-12.4	-5.7	-0.4	51.6*
N#Cc1nc(Nc2cccc(Cl)c2)c2ncn(C3CCCC3)c2n1	87.4*	0.6	34.0	-5.3	0.8
C[C@H](CO)N1C[C@H](C)[C@H](CN(C)C(=O)Nc2ccc3c(c2)OCO3)OCCCC[C@H](C)Oc2ccc(NC(=O)C3CCCCC3)cc2C1=O	x	0.4	x	57.2*	x
O=C(Nc1ccc2c(c1)OCCO2)c1ccc2nccnc2c1	70.2*	-17.7	x	32.3	-32.0
C[C@H](CO)N1C[C@H](C)[C@@H](CN(C)Cc2ccncc2)Oc2ccc(NS(=O)(=O)c3ccccc3)cc2CC1=O	x	2.8	23.3	-5.6	x
COCC(=O)N(C)C[C@@H]1Oc2cc(C#CC3CCCC3)ccc2S(=O)(=O)N([C@@H](C)CO)C[C@@H]1C	x	-6.6	x	-5.3	x
CCCCSc1nc(C)cc(SCC(=O)N/N=C/c2cccc(OC)c2O)n1	103.5*	x	x	u	x
CCCCNS(=O)(=O)c1ccc2nc(SCC(=O)Nc3sccc3C#N)[nH]c2c1	-6.1	x	22.8	x	70.6*
O=C(C[C@H]1C[C@@H]2c3cc(NC(=O)C4CCC4)ccc3O[C@@H]2[C@@H](CO)O1)NCC1CC1	x	16.7	7.8	-1.6	x
C[C@@H]1CCCCO[C@H](CN(C)C(=O)Nc2ccc(C(F)(F)F)cc2)[C@H](C)CN([C@@H](C)CO)C(=O)c2cc(NC(=O)CCC(F)(F)F)ccc2O1	x	0.8	52.9	8.5	x
C[C@@H]1CN([C@@H](C)CO)C(=O)Cc2cc(NS(=O)(=O)c3ccc(Cl)cc3)ccc2O[C@H]1CN(C)Cc1ccc(Oc2ccccc2)cc1	x	-23.1	106.0*	8.1	x
CC1(C)CC(NC(=O)c2ccc(Cl)cc2)CC(C)(C)N1	74.5*	6.0	11.9	2.6	6.2
O=C(O)c1ccccc1NC(c1ccccc1)c1ccc2cccnc2c1O (configuration not stated)	-19.5	27.2	70.9*	21.0	-1.6
CN1C(=O)c2cc(NC(=O)C3CCCC3)ccc2OC[C@H]2O[C@@H](CC(=O)NCc3ccccc3F)CC[C@H]21	x	-6.8	16.9	-12.3	x
CCN1/C(=C/c2ccc3cc(C)ccc3[n+]2CC)Sc2cc(C)ccc21	32.4	59.4*	88.8*	21.7	30.4
C[C@H]1CN([C@@H](C)CO)C(=O)c2cc(NC(=O)Nc3cccc4ccccc34)ccc2O[C@@H]1CN(C)S(=O)(=O)c1cn(C)cn1	x	-1.0	x	5.6	x
Cc1cc(C(=O)Nc2cccc3c2O[C@@H](CN(C)Cc2ccc(-c4ccccc4)cc2)[C@H](C)CN([C@H](C)CO)C3=O)n(C)n1	x	-13.7	69.8*	-30.6	x
COc1ccc(CNC(=O)C[C@H]2C[C@@H]3c4cc(NC(=O)NC5CCCC5)ccc4O[C@@H]3[C@@H](CO)O2)cc1	x	5.8	x	-1.7	x
CO[C@@H]1CN(C)C(=O)c2ccc(NC(=O)Nc3cccc(Cl)c3)cc2OC[C@H](C)NC[C@H]1C	x	9.0	7.4	15.6	x
Cn1cc(C=C2C(=O)OC3(CCCCC3)OC2=O)c2ccccc21	-13.9	11.3	12.1	13.7	-13.6
COc1ccccc1C(=O)/C=C/c1ccc(N2CCCCC2)c([N+](=O)[O-])c1	55.2*	-58.2	-10.1	-11.4	-34.3
O=C(C[C@@H]1CC[C@H]2[C@@H](COC[C@@H](O)CN2Cc2ccc(Oc3ccccc3)cc2)O1)N1CCc2ccccc2C1	x	44.2	80.5*	x	x
O=C(Cc1ccncc1)NCC[C@H]1CC[C@H](NC(=O)C2CCCC2)[C@@H](CO)O1	x	-8.9	8.1	5.5	x
O=C1/C(=C\c2ccco2)SC(=S)N1c1ccc(O)cc1	9.8	-1.2	90.9*	5.4	6.6
COc1ccc2c3c([nH]c2c1)[C@@H](CO)N(C(=O)C1CCCC1)CC31CN(Cc2nccs2)C1	x	12.8	0.5	-5.2	x
CCNC(=O)C[C@@H]1CC[C@@H]2[C@@H](COc3ccc(NC(=O)C4CCOCC4)cc3C(=O)N2C)O1	x	-0.3	-4.2	-9.9	x
